The text below walks through data of PubChem BioAssay (NCI).

Structures are written as SMILES. Several values for one entry are separate records, joined by “and”; a condition that tells them apart may be missing. Equal entries are not always repeated. This is part of a sample that, as a whole, favours compounds with a hit. Of some 83,000 tested, about 20% had one in any assay.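 How to read the values: 0–100, growth inhibition (40 = 60% inhibited); 0, no net growth; -100 to 0, cell death (-40 = 40% of starting cells died; -100 = all dead).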 Activity calls are given as the source filed them. Rule for the calls: active = growth percent below 10; inactive = the rest.

The experiment concerns HL-60(TB) leukemia. Nature of the experiment: NCI-60 one-dose screen, 48 h (100 = growth as untreated, 0 = no growth, -100 = all killed).

`N#CC1C=CN(CC(N)=O)c2ccc3cccnc3c21` (stereo not drawn): for the setting “10 µM unless noted”, the growth is 92.7% (inactive). Consider `CC1CN(c2oc(-c3ccccc3)nc2C#N)CC(C)O1` (stereo not drawn), for which the growth (10 µM unless noted) is 101% (inactive). Turning to `CCCCNC(=O)Oc1ccc(/C(=C(\C)c2ccc(OC)cc2)c2ccc(OCCN3CCCCC3)cc2)cc1`, the growth (10 µM unless noted) is 34.6% (inactive). Turning to `Cc1nc2ccccc2c2nnc(SCC(=O)N(Cc3ccccc3)c3ccccc3)n12`, the growth (10 µM unless noted) is 105% (inactive).

For `C[n+]1c2ccccc2c(NC2CCNCC2)c2[nH]c3ccccc3c21`, the growth (10 µM unless noted) was 61.4% (inactive). Regarding `CCN(CC)CCCC(C)Nc1ccnc2cc(Oc3ccccc3)ccc12` (stereo not drawn), the growth (10 µM unless noted) is 69% (inactive) and 97.8% (inactive). Consider `CC(C)(C)OC(=O)N1CCCN(CCNc2nccc(-c3c(-c4cccc(O)c4)nc4sccn34)n2)S1(=O)=O`, for which the growth (10 µM unless noted) is 104% (inactive). On the same count and under the same terms, the result for `N#Cc1cccc(NC(=O)c2oc3ccccc3c2-c2cnn(-c3ccccc3)c2)c1` reads -22.2% [50 µM] (active). Same read-out and setting: the result for `OC(CNC1CCCC1)Cn1c2ccccc2c2ccccc21` (stereo not drawn) reads -47.3% (active). Turning to `O=c1[nH]cc(Cl)cc1O`, the growth (10 µM unless noted) is 75.9% (inactive). On the same count and under the same terms, the value for `CCOc1ccc(NC(=S)N2CCC(CCCC3CCN(C(=S)Nc4ccc(OCC)cc4)CC3)CC2)cc1` was 68.9% (inactive). In the case of `COC1(OC)C2(Cl)C=C(c3ccccc3)C1(Cl)C(Cl)=C2Cl` (stereo not drawn), the growth (10 µM unless noted) is 83.7% (inactive). Regarding `O=c1c(Br)ccc(Br)cc1Br`, for the setting “10 µM unless noted”, the growth was -58.8% (active). In the case of `O=C1CCC(N2C(=O)c3cccc(NCCOCCOCCNC(=O)c4cc5c(o4)C(=O)c4ccccc4C5=O)c3C2=O)C(=O)N1` (stereo not drawn), for the setting “10 µM unless noted”, the growth is -9.95% (active). For the compound `O=C(Nc1ccc(Cl)cc1)Nc1ccc(Cl)c(C(F)(F)F)c1`, the growth (10 µM unless noted) is -60.8% (active). `CCCCCCCCCCCC(=O)OCCNC(=O)C[n+]1ccccc1`: the growth (10 µM unless noted) was 100% (inactive). On to `CC(=O)c1cc(C)c(OC(=O)c2ccccc2)c(C)c1`, for which, where the note is “10 µM unless noted”, the growth is 97.9% (inactive). Take `O=C(N[C@@H]1CCCc2ccccc21)[C@H](CCC(=O)N1CCN(C2CCCCC2)CC1)N1C(=O)[C@@H](N2C(=O)OC[C@@H]2c2ccccc2)[C@H]1/C=C/c1ccccc1`: the growth (10 µM unless noted) was -8.1% (active). `CCCCCC(=O)N1c2ccccc2NC2=C(C(=O)CC(c3ccc(OC)c(OC)c3)C2)C1c1ccc(C(F)(F)F)cc1` (stereo not drawn): the growth (10 µM unless noted) was 45.4% (inactive). On the same count and under the same terms, the value for `CSc1oc(C)nc1[P+](c1ccccc1)(c1ccccc1)c1ccccc1` was 46.5% (inactive); that for `O=S(=O)(NCCCNc1cc(-c2c(-c3cccc(O)c3)nc3sccn23)ccn1)c1cccc(Cl)c1` was 17.7% (inactive); that for `COc1ccc(N)c2c1C(=O)c1ccccc1C2=O` was 45.8% (inactive). `Clc1ccc(-c2ccc(CNCC3CCNCC3)o2)c(-c2ccccc2)c1`: where the note is “10 µM unless noted”, the growth is -62.3% (active). Turning to `Cc1ccc(NC2=CC(=O)C(=O)c3ccccc32)c(C)c1`, the growth (10 µM unless noted) is 38% (inactive). The same measure, in the same setting: the value for `CC(NNC(=S)N1CCCCCC1)c1ccc2ccccc2n1` (stereo not drawn) was 28.8% (inactive).

On to `COc1cc2c(Nc3ccc(Cl)c(Cl)c3F)ncnc2cc1OCC1C[C@@H]2CN(C)C[C@@H]2C1` (stereo partly drawn), for which the growth (10 µM unless noted) was -53.2% (active) and 41.1% (inactive). Still for that read-out and setting: the value for `CCCCn1cnc2c(Sc3c([N+](=O)[O-])ncn3C)nc(N)nc21` was 54.3% (inactive); that for `CCOC(=O)/C=C/c1ccc(C(=O)OCC)[nH]1` was 51.2% (inactive); that for `COc1cc(-c2cc(-c3cc4c([nH]c5ccccc54)c(-c4cc(OC)c(OC)c(OC)c4)n3)cc(-c3ccccc3)n2)cc(OC)c1OC` was 30.9% (inactive). With `COc1ccc(-c2nc3sc4c(c3c(=O)[nH]2)CCCC4)c2ccccc12`, for the setting “10 µM unless noted”, the growth is -24.7% (active). On to `CC(C)[N+](C)(C)CC(O)COc1cccc2ccccc12` (stereo not drawn), for which the growth (10 µM unless noted) is 126% (inactive). Consider `COc1cccc2c1C(=O)c1c(O)c3c(c(O)c1C2=O)C[C@@](O)(C(=O)CO)C[C@@H]3OC1CC(N)C(O)C(C)O1` (stereo partly drawn), for which, where the note is “0.0025 µM”, the growth was 100% (inactive). Take `Cc1c2oc3c(C)ccc(C(=O)N[C@@H]4C(=O)N[C@H](C(C)C)C(=O)N5CCC[C@H]5C(=O)N(C)CC(=O)N(C)[C@@H](C(C)C)C(=O)O[C@H]4C)c3nc-2c(C(=O)N[C@@H]2C(=O)N[C@H](C(C)C)C(=O)N3CCC[C@H]3C(=O)N(C)CC(=O)N(C)[C@@H](C(C)C)C(=O)O[C@H]2C)c(N)c1=O`: the growth (0.0025 µM) is 42.6% (inactive).
